# Screen size: about 350,000 compounds; about 6,000 (1.7%) were called active. Another 5% or so got no clear call; they are omitted. The full list was thinned out, with actives kept by preference. A number with no mark means an inactive call. Rule as the data show it: active = CPE inhibition above about 20% (passing the limit was not always enough); inconclusive = no clear call, values can overlap the other calls; tested in BHK-21 cells.
# Test: protection of cells from dengue 2 killing – plate reader, single concentration, primary screen (AID 651640);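 also: 0% = median of neutral control wells and 100% = median of positive control wells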
# Settings: DENV2-infected cells, cytopathic effect rescue, at 9.99 µM, active compounds read high
row,Compound,CPE inhibition
1,C[C@@H]1CN([C@@H](C)CO)C(=O)c2cccc(NS(=O)(=O)c3ccc(F)cc3)c2O[C@@H]1CN(C)Cc1ccc(C(=O)O)cc1,49.4% (active)
2,Cc1cccc(C)c1OCCN1CCOCC1,5.93%
3,COc1ccc(CN(C)C[C@H]2OCCCC[C@H](C)Oc3ccc(NC(=O)Nc4ccc5c(c4)OCO5)cc3C(=O)N([C@H](C)CO)C[C@@H]2C)cc1,-3.02%
4,N#Cc1c(NC(=O)c2ccc(N3CCOCC3)c([N+](=O)[O-])c2)sc2c1CCCC2,46.3% (active)
5,COc1ccccc1CNC(=O)C[C@@H]1C[C@@H]2c3cc(NC(=O)C4CCOCC4)ccc3O[C@@H]2[C@@H](CO)O1,2.24%
6,COCC(=O)N1[C@H](CO)[C@@H](c2ccccc2)[C@H]1CN(C)C(=O)c1ccncc1,-13.8%
7,C[C@H](CO)N1C[C@H](C)[C@H](CN(C)Cc2ccc(C(=O)O)cc2)Oc2ccc(NS(=O)(=O)c3cn(C)cn3)cc2CC1=O,-5.77%
8,CCN(Cc1ccccc1)C(=O)CN1C(=S)NC(C)(C)CC1C (stereo not drawn),65.7% (active)
9,C[C@@H]1CN([C@@H](C)CO)C(=O)c2cc(NC(=O)CCCN(C)C)ccc2O[C@@H](C)CCCCO[C@@H]1CN(C)S(=O)(=O)c1ccc(Cl)cc1,-4.63%
10,CCN1CCN(CC(=O)c2cc(OC)c(OC)c(OC)c2)CC1,-1.76%
11,C[C@H]1CN([C@@H](C)CO)C(=O)c2cccc(NC(=O)NC3CCCCC3)c2O[C@H]1CN(C)CC1CCCCC1,30.3% (active)
12,O=C(C[C@@H]1CC[C@@H]2[C@H](COC[C@H](O)CN2Cc2ccc(F)cc2)O1)NCc1ccncn1,19.2%
13,COc1ccc(NC(=O)N2C[C@H](O)COC[C@H]3O[C@@H](CC(=O)NC4Cc5ccccc5C4)CC[C@@H]32)cc1,-9.25%
14,CN1c2ccc(-c3ccc(C#N)cc3)cc2[C@@H]2[C@@H](CCN2S(=O)(=O)c2cccc(F)c2)[C@@H]1CO,2.27%
15,COc1ccc(S(=O)(=O)Nc2ccc3c(c2)CC(=O)N([C@H](C)CO)C[C@H](C)[C@H](CN(C)C(=O)Nc2ccccc2)O3)cc1,-6.98%
16,O=C(O)/C=C/c1cn(-c2ccccc2)nc1-c1cccs1,21.7% (active)
17,COc1ccc(S(=O)(=O)N[C@@H]2CC[C@H](CC(=O)N3CCc4ccccc4C3)O[C@H]2CO)cc1,2.67%
18,COc1ccc(CN2C[C@H]3CON(C)[C@H]3C[C@H]2c2ccc(-c3cccc(F)c3)cc2)cc1,27.4% (active)
19,O=C(OCC(=O)N1CCOCC1)c1ccc(N2CCOCC2)c([N+](=O)[O-])c1,2.84%
20,O=C(Nc1ccccc1F)N[C@@H]1C=C[C@H](CC(=O)N2CCCCC2)O[C@@H]1CO,-0.192%
21,C[C@@H]1CN([C@H](C)CO)C(=O)c2cc(C#Cc3ccccn3)cnc2O[C@H]1CN(C)CC1CCOCC1,-1.46%
22,CCCNC(=O)N1C[C@@H](O)COC[C@@H]2O[C@@H](CC(=O)O)CC[C@H]21,5.1%
23,CN(C)C(=O)c1cccc(-c2ccc(C3[C@H]4CNC[C@@H]3N4C(=O)Nc3ccccc3F)cc2)c1 (stereo partly drawn),23.3% (active)
24,CCC(CO)Oc1cc(NCc2ccccc2)c2ncn(C3CCCC3)c2c1 (stereo not drawn),64.4% (active)

row,Compound,CPE inhibition
1,OC(CCl)CCl,32.4% (active)
2,C[C@H]1CN([C@@H](C)CO)C(=O)c2cc(C3=CCCC3)cnc2O[C@H]1CN(C)Cc1ccccc1C(=O)O,10.8%
3,COC(=O)c1c(-c2ccc(OC)cc2)c2c(c3c4cc(OC)ccc4n(S(=O)(=O)c4ccc(F)cc4)c13)C(=O)N(C)C2,44.7% (active)
4,CCCCNc1c(-c2cccc(Sc3ccc(OC)cc3)c2)nc2ccccn12,-17.2%
5,CCc1nc2c(OCCOc3ccccc3)cccn2c1N(C)C(=O)c1ccc(OC)cc1,-6.78%
6,COc1ccccc1CNC(=O)C[C@H]1CC[C@@H](NC(=O)CN(C)C)[C@@H](CO)O1,-1.02%
7,Cc1noc(C)c1NC(=O)Nc1ccc2c(c1)C(=O)N([C@@H](C)CO)C[C@H](C)[C@H](CN(C)Cc1ccc(-c3ccccc3)cc1)O2,-1.16%
8,COc1ccc(C[C@H]2CN3C(=NC[C@H]3C)N2CCNC(=O)CCC2CCCCC2)cc1,-4.48%
9,C[C@@H]1CN([C@H](C)CO)C(=O)c2cc(C#CCN(C)C)cnc2O[C@@H]1CN(C)C(=O)Cc1cccnc1,6.92%
10,Cc1cccn2c(CN(C)C3CCCc4ccccc43)c(C(=O)N3CCOCC3)nc12 (stereo not drawn),-1.26%
11,Cc1noc(C)c1S(=O)(=O)N(C)C[C@@H]1OCc2ccccc2-c2ccccc2C(=O)N([C@@H](C)CO)C[C@H]1C,4.05%
12,COc1ccc2c(c1)[C@H]1[C@H](CO2)[C@H](c2ccccc2)[C@]2(C)C(=O)Nc3cc(F)c(F)cc3C(=O)N12,-1.62%
13,COc1cccc(-c2ccc3n(c2=O)C[C@H]2[C@H](CO)[C@@H](C(=O)N4CCCCC4)N(C)[C@@H]32)c1,5.67%
14,N[C@@H]1CC[C@H](CCn2cc(C3CC3)nn2)O[C@@H]1CO,-2.16%
15,CC(=O)N(C)C[C@H]1Oc2ncc(C#CC3(O)CCCC3)cc2C(=O)N([C@@H](C)CO)C[C@@H]1C,-10.8%
16,C=C1C(=O)[C@]23C[C@H]1CCC2[C@@]1(C)C(C[C@@H]3O)[C@](C)(C(=O)O)CC[C@@H]1O (stereo partly drawn),74.8% (active)
17,CCC(=O)Nc1ccc2c(c1)C(=O)N(C)[C@@H]1CC[C@H](CC(=O)NCCc3ccncc3)O[C@@H]1CO2,-5.57%
18,C[C@@H]1CN([C@H](C)CO)C(=O)c2cccc(NC(=O)Nc3ccc(F)cc3)c2O[C@@H]1CN(C)C(=O)Nc1ccc(C(F)(F)F)cc1,2.25%
19,C[C@@H]1CN([C@@H](C)CO)S(=O)(=O)c2ccc(Br)cc2O[C@H]1CN(C)S(=O)(=O)c1ccccc1,-1.43%
20,C[C@@H]1CCCCO[C@@H](CN(C)Cc2ccc(C(=O)O)cc2)[C@H](C)CN([C@@H](C)CO)C(=O)c2cc(NC(=O)Nc3ccc(C(F)(F)F)cc3)ccc2O1,17.1%
21,COCC(=O)N1CC[C@@H]2[C@@H](CO)Nc3ccc(-c4ccc(C(=O)N(C)C)cc4)cc3[C@@H]21,5.72%
22,O=S(=O)(c1ccccc1)N1CC[C@@H]2[C@@H](CO)Nc3ccc(-c4ccccc4F)cc3[C@@H]21,16.3%
23,C/C=C/c1ccc([C@H]2[C@@H](CO)N(C(=O)NCCC)[C@H]2CN(C)C(C)=O)cc1,-22.2%
24,C[C@@H]1CN([C@H](C)CO)C(=O)c2cc(NC(=O)c3ccncc3)ccc2O[C@H]1CN(C)Cc1ccc(Oc2ccccc2)cc1,-0.0445%

# Reference: PubChem BioAssay AID651640 (Broad Institute, 2012)
